Data: PubChem BioAssay (NCATS)
Results filed as inconclusive are left out. Active and inactive are the calls of the source. Unless noted, calls follow the shape of the full dose curve.

Legend:
[1] = target: Bile acid receptor (Homo sapiens) (UniProt Q96RI1); experiment: qHTS assay for small molecule agonists of farnesoid X receptor signaling (AID 588527); settings: HEK293T FXR-UAS-bla, beta-lactamase ratio, 16 h; activation: stronger effect = higher value;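 also: series mostly up to about 77 µM; 0% = vehicle basal and 100% = reference agonist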
How it was run: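 FXR-UAS-bla HEK293T cells (10% dialyzed FBS) preincubated 5-7 h at 37 C, then compounds at up to 92 uM for 16 h at 37 C. CCF4 beta-lactamase read-out after 2 h RT. Normalized to chenodeoxycholic acid (100 uM) and DMSO; Hill fit gave EC50 and efficacy.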

[2] = target: Peroxisome proliferator-activated receptor delta (Homo sapiens) (UniProt Q03181); experiment: qHTS assay for small molecule agonists of peroxisome proliferator-activated receptor delta signaling (AID 588534);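 also: 0% = DMSO basal wells and 100% = positive control agonist at 10 µM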
How it was run: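 Fluorescence from CCF4 substrate cleavage by beta-lactamase reporter, read 2 hrs at RT, measured agonist activity. Compounds were tested with 18 hrs exposure at 37 C. Concentration-response data fitted to Hill equation.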

[3] = target: Thyroid hormone receptor beta (Homo sapiens) (UniProt P10828); experiment: qHTS assay for small molecule agonists of thyroid hormone receptor beta signaling (AID 588545)
How it was run: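 Agonist activity was read as beta-lactamase CCF4 fluorescence (405 ex, 460/530 em), scaled between DMSO (0%) and 10 nM T3 (100%), then Hill-fitted for EC50 and efficacy. HEK 293 TR-UAS-bla cells in 2% charcoal/dextran FBS medium were exposed 18 h at 37 C.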

[4] = qHTS assay for small molecule antagonists of retinoid X receptor alpha signaling (AID 588546; active = well fitted inhibition curve with a large enough effect in the signal ratio, with a control signal flat, not every such curve was filed as active; the % refers to the signal ratio;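 also: cells stimulated with 9-cis-retinoic acid as agonist; % is scaled to controls: 0 for no effect and ±100 for the full control effect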); settings: HEK293T RXRa-UAS-bla, beta-lactamase ratio, antagonist mode; measured here: W530 green channel, cytotoxicity proxy
How it was run: (§1)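 Beta-lactamase reporter inhibition, read as CCF4 fluorescence ratio (ex 405, em 460/530 nm) after 2 h at RT. HEK293T UAS-bla cells, 2500/well, were stimulated with 9-cis-RA at 500 or 100 nM final alongside test compound for 18 h at 37 C.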

[5] = target: Retinoic acid receptor RXR-alpha (Homo sapiens) (UniProt P19793); experiment: as above; settings: HEK293T RXRa-UAS-bla, beta-lactamase ratio, antagonist mode
How it was run: as §1

[6] = qHTS assay for small molecule activators of the p53 signaling pathway (AID 651743; active = well fitted activation curve with a large enough effect in the signal ratio, not every such curve was filed as active; the % refers to the signal ratio; also: potency is read from the fitted curve at half-maximal effect; as to activation: series mostly up to about 92 µM; % of control where 0% means no effect); settings: HCT-116 p53RE-bla, beta-lactamase FRET ratio, 16 h; activation: stronger effect = higher value
How it was run: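 Read-out is fluorescence intensity from the LiveBLAzer B/G FRET substrate, added for 2 hours at room temperature after HCT-116 p53RE-bla cells had been incubated with compounds for 16 hours at 37 C.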

[7] = qHTS assay for environmental chemicals that activate the Aryl hydrocarbon Receptor (AhR) signaling pathway (AID 651777; active = well fitted curve in the direction sought with a large enough effect; an effect the other way counts as inactive or inconclusive; also: % of control where 0% means no effect; nearly all actives have a fitted effect of over 15% in size); settings: 1A2-DRE human hepatoma cells, luciferase, 24 h; activation: stronger effect = higher value
How it was run: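 Concentration–response screening used 1,200 1A2-DRE cells per well, 24 hr compound exposure (37 C, 5% CO2), and One-Glo luminescence as the AhR-driven CYP1A2 reporter signal.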

[8] = target: Peroxisome proliferator-activated receptor alpha (Homo sapiens) (UniProt Q07869); experiment: qHTS assay for small molecule agonists of the peroxisome proliferator-activated receptor alpha (PPARalpha) signaling pathway (AID 651778; active = well fitted curve in the direction sought with a large enough effect; an effect the other way counts as inactive or inconclusive; also: % of control where 0% means no effect); settings: PathHunter PPARalpha complementation, chemiluminescence, 6 h; max response: stronger effect = higher value
How it was run: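 Chemiluminescence from complemented enzyme reported PPARalpha activation in cells after 6 hr of compound treatment at 37 C. The detection reagent was incubated for 60 min at room temperature, and compounds were scored as agonists.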

[9] = qHTS assay for small molecule agonists of the antioxidant response element (ARE) signaling pathway measured by Nrf2-dependant transcriptional activity (AID 720636; active = well fitted curve in the direction sought with a large enough effect in the repeat runs; an effect the other way counts as inactive or inconclusive; also: potency is read from the fitted curve at half-maximal effect;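 as to activation: HepG2 cells with an ARE-driven luciferase reporter; % of control where 0% means no effect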)
How it was run: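 Attachment 6 hr at 37 C, then compound versus DMSO vehicle for 16 hr in ARE-luc HepG2 cells (1% dialyzed FBS); luminescence recorded 30 min after ONE-Glo addition at room temperature.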

[10] = qHTS assay for cell viability of the p53RE-bla HCT-116 cell line (AID 743292; active = well fitted curve in the direction sought with a large enough effect; an effect the other way counts as inactive or inconclusive; also: % is scaled to controls: 0 for no effect and ±100 for the full control effect; nearly all actives have a fitted effect of over 55% in size)
How it was run: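 Compound-exposed HCT-116 (p53RE-bla) cells, 4,000 per well, were kept 16 h at 37 C following a 5 h preincubation. Cell number was estimated from total ATP by CellTiter-Glo luminescence read after 30 min at room temperature.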

[11] = target: Glucocorticoid receptor (Homo sapiens) (UniProt P04150); experiment: qHTS assay for small molecule antagonists of glucocorticoid receptor signaling (AID 588533; active = well fitted inhibition curve with a large enough effect in the signal ratio, with a control signal flat, not every such curve was filed as active; the % refers to the signal ratio;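 also: cells stimulated with 2 nM dexamethasone as agonist; % is scaled to controls: 0 for no effect and ±100 for the full control effect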)
How it was run: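 Antagonist-mode qHTS: compound titrations added to GRE-bla HeLa cells, then dexamethasone 2 nM final; 18 h, 37 C. CCF4 FRET fluorescence normalized to dexamethasone and DMSO; IC50 from Hill fit.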

[12] = qHTS assay for small molecule antagonists of peroxisome proliferator-activated receptor delta signaling (AID 588535); settings: HEK293T PPARd-UAS-bla, beta-lactamase FRET ratio, 18 h; 460 nm channel;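 also: cells co-treated with a PPAR-delta agonist as stimulator during compound exposure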
How it was run: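 HEK293T PPAR-delta-UAS-bla cells, 4000/well, 2% charcoal/dextran FBS; 5 h 37 C; cpd titration; 18 h 37 C; CCF4 2 h RT; FI 460/530 nm; Hill fit → IC50, efficacy.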

[13] = target: Vitamin D3 receptor (Homo sapiens) (UniProt P11473); experiment: qHTS assay for small molecule antagonists of vitamin D receptor signaling (AID 588541); also: potency is read from the fitted curve at half-maximal effect
How it was run: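 Antagonist-mode beta-lactamase reporter assay: HEK293T VDR-UAS-bla cells were exposed to titrated compound alongside 1-alpha,25-dihydroxyvitamin D3 at 3 nM final for 16 h. Values were normalized to the 50 nM agonist control and DMSO basal, with IC50 and efficacy from Hill equation fits.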

[14] = target: Vitamin D3 receptor (Homo sapiens) (UniProt P11473); experiment: qHTS assay for small molecule agonists of vitamin D receptor signaling (AID 588543);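 also: 0% = DMSO basal and 100% = reference agonist control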
How it was run: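 Reporter cells (HEK293T, VDR-UAS-bla) were seeded in medium with 2% charcoal-stripped serum and incubated 5 h, then compounds in concentration series were added for 16 h at 37 °C. Stimulation was scaled between DMSO basal and 50 nM 1α,25-dihydroxyvitamin D3.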

[15] = qHTS assay for small molecule agonists of retinoid X receptor alpha signaling (AID 588544); settings: HEK293T RXRa-UAS-bla, beta-lactamase reporter, 18 h; 530 nm emission;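 as to activation: 0% = DMSO basal wells and 100% = reference agonist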
[16] = target: Retinoic acid receptor RXR-alpha (Homo sapiens) (UniProt P19793); experiment: as above
[17] = target: Thyroid hormone receptor beta (Homo sapiens) (UniProt P10828); experiment: qHTS assay for small molecule antagonists of thyroid hormone receptor beta signaling (AID 588547; active = well fitted inhibition curve with a large enough effect in the signal ratio, with a control signal flat, not every such curve was filed as active; the % refers to the signal ratio;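 also: cells stimulated with 0.4 nM T3 agonist during compound exposure; series mostly up to about 77 µM; % is scaled to controls: 0 for no effect and ±100 for the full control effect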); settings: TR-UAS-bla HEK293, beta-lactamase ratio, antagonist mode, 18 h
How it was run: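 Inhibition of T3-driven (0.4nM final) beta-lactamase reporter activity was measured over 0.59 nM to 92 uM compound after 18 h at 37 C. The cells were GripTite HEK293 TR-UAS-bla in charcoal/dextran-stripped serum, with CCF4 ratio read-out and IC50 from Hill fits.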

[18] = qHTS assay for small molecule agonists of the antioxidant response element (ARE) signaling pathway measured by Nrf2-dependant transcriptional activity - cell viability counter screen (AID 720653; active = well fitted curve in the direction sought with a large enough effect in the repeat runs; an effect the other way counts as inactive or inconclusive; also: % is scaled to controls: 0 for no effect and ±100 for the full control effect); settings: ARE-bla HepG2 viability, CellTiter-Glo ATP luminescence, 16 h; max response: stronger effect = lower value
How it was run: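 Cytotoxicity counter screen: intracellular ATP quantified by CellTiter-Glo luminescence in the same ARE-bla HepG2 plates, after 16 h compound exposure and a 2 h beta-lactamase substrate step.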

[19] = qHTS assay for cell viability of HEK293 cells (AID 743288; active = well fitted curve in the direction sought with a large enough effect; an effect the other way counts as inactive or inconclusive; also: % is scaled to controls: 0 for no effect and ±100 for the full control effect; nearly all actives have a fitted effect of over 50% in size); settings: ATP luminescence (CellTiter-Glo), 18 h; max response: stronger effect = lower value
How it was run: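 HEK293 parental, 2,000 cells/well; ≥5 h pre-incubation 37 C; pintool compound addition; 18 h, 37 C; CellTiter-Glo 30 min RT; luminescence read.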

[20] = target: Nuclear receptor subfamily 1 group I member 2 (Rattus norvegicus) (UniProt Q9R1A7); experiment: qHTS assay for small molecule activators of the rat pregnane X receptor (rPXR) signaling pathway (AID 651751; call rule not given here; also: 0% is about no effect); settings: rPXR reporter cells, luciferase (One-Glo), 24 h
Chain of Nuclear receptor subfamily 1 group I member 2 (Rattus norvegicus) (Q9R1A7 whole entry, looked up): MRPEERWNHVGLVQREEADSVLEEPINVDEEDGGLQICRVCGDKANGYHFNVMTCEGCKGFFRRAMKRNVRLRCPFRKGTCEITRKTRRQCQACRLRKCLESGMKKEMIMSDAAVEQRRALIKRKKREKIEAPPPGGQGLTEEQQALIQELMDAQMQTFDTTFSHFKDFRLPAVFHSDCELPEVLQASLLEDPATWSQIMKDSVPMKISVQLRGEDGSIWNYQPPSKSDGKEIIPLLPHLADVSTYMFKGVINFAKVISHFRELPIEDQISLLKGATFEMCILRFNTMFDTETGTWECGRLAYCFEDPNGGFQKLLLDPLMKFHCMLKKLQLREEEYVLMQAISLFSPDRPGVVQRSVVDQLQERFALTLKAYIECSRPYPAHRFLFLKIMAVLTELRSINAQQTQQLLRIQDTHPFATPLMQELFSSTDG

Chain of Vitamin D3 receptor (Homo sapiens) (P11473 whole entry, looked up): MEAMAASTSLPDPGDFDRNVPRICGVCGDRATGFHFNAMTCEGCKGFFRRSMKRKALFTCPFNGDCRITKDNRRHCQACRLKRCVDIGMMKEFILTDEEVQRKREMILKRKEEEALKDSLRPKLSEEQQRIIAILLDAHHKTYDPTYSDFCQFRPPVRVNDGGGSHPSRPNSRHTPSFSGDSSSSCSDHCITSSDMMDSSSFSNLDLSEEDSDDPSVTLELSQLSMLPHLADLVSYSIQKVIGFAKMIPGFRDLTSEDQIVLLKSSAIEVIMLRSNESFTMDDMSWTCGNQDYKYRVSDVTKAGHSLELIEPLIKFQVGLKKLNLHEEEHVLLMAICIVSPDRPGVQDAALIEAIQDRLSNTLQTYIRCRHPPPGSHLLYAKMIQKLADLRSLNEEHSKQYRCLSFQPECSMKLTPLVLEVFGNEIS
Chain of Peroxisome proliferator-activated receptor alpha (Homo sapiens) (Q07869 whole entry, looked up): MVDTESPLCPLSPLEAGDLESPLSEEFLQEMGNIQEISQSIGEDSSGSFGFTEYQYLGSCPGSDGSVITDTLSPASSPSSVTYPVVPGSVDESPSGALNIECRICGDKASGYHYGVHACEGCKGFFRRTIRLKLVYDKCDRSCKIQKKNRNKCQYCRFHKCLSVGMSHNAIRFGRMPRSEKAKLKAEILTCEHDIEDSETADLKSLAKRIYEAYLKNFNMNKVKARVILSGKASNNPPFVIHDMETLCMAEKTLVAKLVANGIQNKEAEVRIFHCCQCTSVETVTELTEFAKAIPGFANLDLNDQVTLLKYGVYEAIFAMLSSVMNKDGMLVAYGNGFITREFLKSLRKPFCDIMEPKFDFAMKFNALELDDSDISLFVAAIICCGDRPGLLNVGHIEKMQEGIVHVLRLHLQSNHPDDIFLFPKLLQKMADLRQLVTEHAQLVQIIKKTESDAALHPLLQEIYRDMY
Chain of Glucocorticoid receptor (Homo sapiens) (P04150 whole entry, looked up): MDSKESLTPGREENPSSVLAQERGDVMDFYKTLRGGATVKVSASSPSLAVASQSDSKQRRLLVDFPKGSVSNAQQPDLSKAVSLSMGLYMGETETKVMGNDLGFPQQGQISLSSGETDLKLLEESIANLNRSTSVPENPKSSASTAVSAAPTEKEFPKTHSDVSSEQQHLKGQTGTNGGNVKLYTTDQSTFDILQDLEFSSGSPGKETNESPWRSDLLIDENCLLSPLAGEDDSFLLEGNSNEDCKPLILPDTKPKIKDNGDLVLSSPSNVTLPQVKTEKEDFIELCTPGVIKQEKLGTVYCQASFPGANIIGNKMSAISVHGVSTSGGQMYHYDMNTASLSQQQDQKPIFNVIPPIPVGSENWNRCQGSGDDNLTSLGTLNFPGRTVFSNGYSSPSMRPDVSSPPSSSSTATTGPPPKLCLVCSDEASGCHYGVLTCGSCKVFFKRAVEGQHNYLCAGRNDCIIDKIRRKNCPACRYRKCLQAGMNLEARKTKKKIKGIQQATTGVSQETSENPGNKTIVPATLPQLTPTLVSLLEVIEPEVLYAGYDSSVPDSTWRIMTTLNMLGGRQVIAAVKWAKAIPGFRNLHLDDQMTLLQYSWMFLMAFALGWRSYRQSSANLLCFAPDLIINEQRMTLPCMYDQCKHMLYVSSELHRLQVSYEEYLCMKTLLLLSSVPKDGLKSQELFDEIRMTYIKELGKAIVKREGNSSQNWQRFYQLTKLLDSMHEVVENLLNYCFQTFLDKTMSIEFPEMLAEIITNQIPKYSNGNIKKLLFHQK
Chain of Thyroid hormone receptor beta (Homo sapiens) (P10828 whole entry, looked up): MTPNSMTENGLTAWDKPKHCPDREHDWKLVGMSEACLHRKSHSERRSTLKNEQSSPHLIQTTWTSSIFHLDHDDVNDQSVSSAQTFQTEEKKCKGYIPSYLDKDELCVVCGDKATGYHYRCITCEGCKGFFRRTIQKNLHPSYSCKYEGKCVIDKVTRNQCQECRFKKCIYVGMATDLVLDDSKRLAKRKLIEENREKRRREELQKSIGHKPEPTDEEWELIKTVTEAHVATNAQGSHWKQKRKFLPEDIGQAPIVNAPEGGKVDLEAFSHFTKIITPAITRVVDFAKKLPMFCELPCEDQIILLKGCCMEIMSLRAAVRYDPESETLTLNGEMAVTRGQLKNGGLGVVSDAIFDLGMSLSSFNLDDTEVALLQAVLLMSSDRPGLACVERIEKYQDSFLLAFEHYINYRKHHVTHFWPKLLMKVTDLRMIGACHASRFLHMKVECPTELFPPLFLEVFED
Chain of Bile acid receptor (Homo sapiens) (Q96RI1 whole entry, looked up): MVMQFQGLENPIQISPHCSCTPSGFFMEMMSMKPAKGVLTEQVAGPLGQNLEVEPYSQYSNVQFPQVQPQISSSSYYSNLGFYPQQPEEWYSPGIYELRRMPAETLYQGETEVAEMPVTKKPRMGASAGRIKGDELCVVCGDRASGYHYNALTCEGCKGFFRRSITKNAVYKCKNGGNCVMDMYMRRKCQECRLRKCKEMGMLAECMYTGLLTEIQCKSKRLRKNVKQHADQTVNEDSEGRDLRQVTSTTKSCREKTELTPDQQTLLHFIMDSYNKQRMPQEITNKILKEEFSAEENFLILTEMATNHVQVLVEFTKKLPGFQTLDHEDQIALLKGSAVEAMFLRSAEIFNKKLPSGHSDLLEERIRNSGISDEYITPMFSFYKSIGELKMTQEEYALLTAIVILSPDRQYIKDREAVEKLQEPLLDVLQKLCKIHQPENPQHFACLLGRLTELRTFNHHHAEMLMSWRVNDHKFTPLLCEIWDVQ
Chain of Peroxisome proliferator-activated receptor delta (Homo sapiens) (Q03181 whole entry, looked up): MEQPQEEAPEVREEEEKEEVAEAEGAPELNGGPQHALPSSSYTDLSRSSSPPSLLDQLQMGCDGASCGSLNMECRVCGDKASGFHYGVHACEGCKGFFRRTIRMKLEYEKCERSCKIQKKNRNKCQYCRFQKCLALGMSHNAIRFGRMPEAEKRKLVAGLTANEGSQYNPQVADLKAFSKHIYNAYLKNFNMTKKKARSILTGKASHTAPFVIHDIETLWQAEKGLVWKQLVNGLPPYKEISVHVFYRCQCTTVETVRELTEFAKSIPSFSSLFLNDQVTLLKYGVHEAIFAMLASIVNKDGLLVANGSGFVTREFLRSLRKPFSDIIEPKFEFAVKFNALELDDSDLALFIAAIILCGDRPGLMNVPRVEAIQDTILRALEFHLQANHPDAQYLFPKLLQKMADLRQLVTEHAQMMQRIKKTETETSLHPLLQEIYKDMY
Chain of Retinoic acid receptor RXR-alpha (Homo sapiens) (P19793 whole entry, looked up): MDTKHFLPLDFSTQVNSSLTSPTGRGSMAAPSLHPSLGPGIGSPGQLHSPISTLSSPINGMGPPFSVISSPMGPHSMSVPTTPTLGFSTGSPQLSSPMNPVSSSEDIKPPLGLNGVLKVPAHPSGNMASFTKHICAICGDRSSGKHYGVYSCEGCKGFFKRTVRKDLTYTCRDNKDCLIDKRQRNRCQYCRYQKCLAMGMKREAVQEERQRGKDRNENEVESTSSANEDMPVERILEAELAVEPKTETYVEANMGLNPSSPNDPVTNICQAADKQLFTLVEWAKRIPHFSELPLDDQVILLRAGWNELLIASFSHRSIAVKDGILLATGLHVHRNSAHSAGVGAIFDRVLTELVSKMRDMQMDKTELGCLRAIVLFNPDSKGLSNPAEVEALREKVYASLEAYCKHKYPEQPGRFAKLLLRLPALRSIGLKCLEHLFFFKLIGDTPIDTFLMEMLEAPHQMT

CCCCNC(=O)OCC#CI
2.86%: max response [4]
inactive: activation [1] 1.93% | outcome [2] | Potency [3] | max response [5] -22.6% | activation [6] -1.36% | activation [7] -10.9% | max response [8] -2.4% | Potency [9] | Potency [10]

CCOP(=O)(OCC)SCS(=O)(=O)C(C)(C)C
4.6%: max response [15]
-4.31%: max response [4]
inactive: activation [1] -5.69% | Potency [11] | outcome [2] | Potency [13] | outcome [14] | Potency [16] | Potency [3] | max response [5] 2.18% | activity change % (negative = inhibition) [17] -16.4% | activation [6] 2.21% | activation [7] 2.25% | max response [8] -3.37% | Potency [9] | max response [18] 1.67% | max response [19] -4.67% | Potency [10] | max response [20] 5.96%
-7.9%: max response [12]

COP(=O)(OC)OC(Br)C(Cl)(Cl)Br (configuration not stated)
active: Potency [13] 44.7 µM | Potency [9] 68.6 µM
inactive: outcome [2] | outcome [14] | Potency [3] | activity change % (negative = inhibition) [17] -62.2% | max response [8] -1.63% | max response [18] -24% | Potency [10]
-79.2%: max response [12]

O=S(=O)(c1ccc(Cl)cc1)c1cc(Cl)c(Cl)cc1Cl
inactive: activation [1] 3.42% | Potency [11] | Potency [13] | outcome [14] | activity change % (negative = inhibition) [17] 6.33% | activation [6] 8.22% | activation [7] -2.98% | Potency [9] | max response [18] -29.2% | max response [19] -31.9% | Potency [10]

CO/N=C(/C(=O)OC)c1ccccc1COc1ccccc1C
inactive: activation [1] -0.265% | outcome [14] | Potency [16] | activation [7] 13.1% | max response [8] 5.1% | Potency [9] | max response [18] -19.8% | max response [19] -26.1% | Potency [10]
13.9%: max response [15]
active: Potency [6] 25.1 µM

CC(C)(C)C(O)C(Oc1ccc(-c2ccccc2)cc1)n1cncn1 (configuration not stated)
-42.4%: max response [12]
inactive: activation [1] 2.98% | Potency [11] | Potency [13] | outcome [14] | Potency [3] | activation [6] 6.28% | activation [7] 0.741% | max response [8] 1.37% | Potency [9] | max response [18] -1.48% | max response [19] -21.2% | Potency [10]

COC(=O)/C=C(\C)OP(=O)(OC)OC
-19.7%: max response [4]
-21.6%: max response [12]
-22.9%: max response [15]
inactive: activation [1] 7.79% | Potency [11] | outcome [2] | Potency [16] | Potency [3] | max response [5] -10.3% | activation [6] -3.2% | activation [7] 0.265% | max response [8] -1.45% | Potency [9] | max response [18] 12.7% | max response [19] -3.83% | Potency [10] | max response [20] -0.069%
